# IL-1B inflam inh: inflammasome signaling inhibition, IL-1 beta readout; THP-1 LPS/ATP IL-1B secretion, AlphaLISA, 16 h; active compounds read low; activity change, % at 57.5 µM; 4.7% of 360,000 active; AID 743279; in the data active means activity change below about -50%; inconclusive means mostly about -30% to -49%
#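 Secreted IL-1B measured by AlphaLISA bead assay after 16 h compound exposure of THP-1 cells; compounds (final up to 57.5 uM) added 1 h before LPS (250 ng/mL) and ATP (1.25 mM) stimulation; lower signal means less secretion.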
# DT40 TDP1 no CPT: qHTS for Inhibitors of human tyrosyl-DNA phosphodiesterase 1 (TDP1): qHTS in cells in absence of CPT | 15% of 420,000 active | Potency, µM (doses to about 46.2 µM), most hits filed as inhibitors | DT40 Tdp1-/- hTDP1 cells, no CPT, ATP luminescence, 48 h; further: nearly all actives have a fitted effect of over 55% in size
#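 No-CPT arm: Tdp1-/-;hTDP1 DT40 cells (400/well) plus compounds, incubated ≥48 hr at 37 °C. Readout CellTiter-Glo luminescence.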
# DT40 TDP1 CPT: growth inhibition of DT40 Tdp1-/-;hTDP1 cells with camptothecin (screen for TDP1 inhibitors); Potency, µM (top dose mostly 46.2 µM), most hits filed as inhibitors; chicken DT40 Tdp1-/-;hTDP1 cells + 20 nM CPT, ATP luminescence, 48 h; 12% of 420,000 active; further: nearly all actives have a fitted effect of over 55% in size
#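 Chicken DT40 Tdp1-/- cells complemented with human TDP1, 400 cells/well, exposed to compounds plus 20 nM camptothecin for at least 48 h at 37 C; viability read as ATP content by CellTiter-Glo luminescence.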
# HT1080NT lethal: kills 2HG-producing HT-1080-NT fibrosarcoma cells | HT-1080-NT fibrosarcoma viability, CellTiter-Glo ATP luminescence, 48 h | AID 686970 | 1.6% of 360,000 active | Potency, µM (titrated, usually from 46.1 µM), actives largely listed as cytotoxic;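 further: NT is the 2HG producing partner of a matched IDH1 knockdown line; nearly all actives have a fitted effect of over 55% in size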
#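 HT-1080-NT; 750 cells/well; 5% FBS RPMI; 48 h compound, 37 degrees C; CellTiter-Glo luminescence; curve fitting and curve-class assignment.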
# HT1080 IDH1KD tx: HT-1080 IDH1 knockdown cell toxicity (counter line) | HT-1080 IDH1 knockdown viability, ATP luminescence, 48 h | Potency, µM (doses to about 46.1 µM), actives largely listed as cytotoxic | 2% of 360,000 active | AID 686971
#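 Knockdown cells (IDH1KD HT-1080) received compounds 2 h after plating at 750 cells/well and were kept 48 h at 37 °C in 5% FBS RPMI. A CellTiter-Glo luminescence read gave % activity for curve fitting.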
# 12-LOX inh: blocks human arachidonate 12S-lipoxygenase; P18054; purified 12hLO, xylenol orange hydroperoxide absorbance; Potency, µM (highest dose often 108 µM), usual class: inhibitors; 1.1% of 580,000 active
# Target sequence (P18054 whole entry, looked up): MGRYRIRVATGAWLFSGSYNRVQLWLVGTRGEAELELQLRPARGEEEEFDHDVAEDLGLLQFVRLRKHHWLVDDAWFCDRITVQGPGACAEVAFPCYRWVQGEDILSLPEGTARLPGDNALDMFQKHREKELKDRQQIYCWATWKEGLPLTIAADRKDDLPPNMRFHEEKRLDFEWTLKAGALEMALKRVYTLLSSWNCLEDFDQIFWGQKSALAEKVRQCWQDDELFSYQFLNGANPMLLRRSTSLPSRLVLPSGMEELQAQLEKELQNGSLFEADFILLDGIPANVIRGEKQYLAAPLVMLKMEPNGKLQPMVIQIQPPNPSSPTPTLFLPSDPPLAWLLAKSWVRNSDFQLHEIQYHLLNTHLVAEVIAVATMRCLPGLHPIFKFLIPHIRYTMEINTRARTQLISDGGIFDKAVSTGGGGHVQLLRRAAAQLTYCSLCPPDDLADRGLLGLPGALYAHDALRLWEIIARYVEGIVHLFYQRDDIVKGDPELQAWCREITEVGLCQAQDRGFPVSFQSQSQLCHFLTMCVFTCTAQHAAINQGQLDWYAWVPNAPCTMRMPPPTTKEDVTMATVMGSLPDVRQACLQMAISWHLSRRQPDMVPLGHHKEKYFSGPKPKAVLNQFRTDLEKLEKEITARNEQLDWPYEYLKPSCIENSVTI
#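 Purified human 12hLO at 150 nM in 25 mM Hepes, 0.01% Triton X-100, pH 7.0, preincubated 15 min at room temperature with compound. Reaction started with 40 uM arachidonic acid, 30 min at room temperature. Hydroperoxide measured by Fe-xylenol orange, 573/405 nm absorbance ratio.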
# A number is an active result; – = inactive; ? = inconclusive; · = no result shown; [ ] = remark or other dose. Many of the other results were omitted from the sample, so hits are more common in it than they were. Unless noted, the call rests on the fitted dose curve; in most records, active means well fitted curve in the direction sought with a large enough effect; inconclusive means small, poorly fitted or top-dose-only effect, or another doubt; inactive means no such curve, though single readings can be large; an effect the other way counts as inactive or inconclusive.
SMILES,IL-1B inflam inh,DT40 TDP1 no CPT,DT40 TDP1 CPT,HT1080NT lethal,HT1080 IDH1KD tx,12-LOX inh
O=C(O)CSc1nc2ccccc2nc1N1CCCCC1,·,–,–,·,·,–
O=C1C=CC(=O)N1CCCCCCN1C(=O)C=CC1=O,-98,2.1µM,1.5µM,?,?,?
CC1(C(=O)NCc2cccc(Cl)c2)Cc2c(-c3cccc(C(N)=O)c3)ccnc2O1 (stereo not given),–,?,?,?,?,–
COc1ccc(OCCn2c(C3CC(=O)N(c4ccc(F)cc4)C3)nc3ccccc32)cc1 (stereo not given),·,18µM,16µM,·,·,?
CCOC(=O)c1cnc2ccc(OC)cc2c1NCc1ccccc1,–,?,?,–,–,–
Cc1cc(C)c(C(O)C(C)Sc2ccc(Cl)cc2)cc1C (stereo not given),·,·,·,·,·,–
N#C/C(C(=O)Nc1ccc(Cl)cc1)=C(/S)Nc1ccccc1,?,12µM,15µM,?,?,1.8µM
COc1ccc(N2CCN(C(=O)c3cccc(Br)c3)CC2)c([N+](=O)[O-])c1,?,16.4µM,23.1µM,–,–,–
C[C@@H]1CCC(=O)N(CC[C@H](Oc2ccccc2)c2ccccc2)CC1,–,12.6µM,?,–,–,–
O=C(COC(=O)/C=C/c1ccccc1)Nc1cc(C(F)(F)F)ccc1N1CCOCC1,–,–,–,–,–,–
Cc1cc2nc(NC3=NCN(CCc4ccccc4)CN3)nc(C)c2cc1C,·,·,·,·,·,–
Oc1cccc(/C=N/Nc2cccc3cccnc23)c1,-75,?,?,?,?,?
O=S(=O)(c1cnc(Cl)c(Cl)c1)N1CCc2ccccc21,-65,16µM,?,?,–,–
Cc1cccc(CNC(=O)CCCN2C(=O)COc3ccc(C)cc32)c1,·,?,15µM,·,·,–
COc1cc(=O)n2c(c1C(=O)Nc1ccc(Br)cc1F)CCCC2,·,·,·,·,·,20µM
O=C1C(Cl)=C(N2CCC(C(=O)O)CC2)C(=O)c2ccccc21,–,16µM,15µM,?,?,·
COc1ccccc1CN1CCC2(CC1)CCN(C(=O)c1cc(C(F)(F)F)cc(C(F)(F)F)c1)CC2,·,20.6µM,?,·,·,–
CC(C)c1ccc(NC(c2nnc(-c3ccccc3)o2)c2ccc(F)cc2Cl)cc1 (stereo not given),·,18µM,?,·,·,–
CCCOc1ccc(C(=O)CCNC(Cc2c[nH]c3ccccc23)C(=O)O)cc1 (stereo not given),–,7.31µM,4.61µM,–,–,·
O=C(O)CCCC(=O)Nc1nc(-c2ccccc2)cs1,–,–,–,–,–,–
NC1=NC[C@@H](Cc2ccc(O)cc2)N1CCC12CC3CC(CC(C3)C1)C2,–,21µM,21µM,–,–,?
NS(=O)(=O)c1ccc(NC(=S)N2CCC(Cc3ccccc3)CC2)cc1,-62,?,–,–,–,·
COc1ccc(C(=O)N/N=C/c2ccccc2C(=O)O)cc1OC,–,–,–,–,–,–
COc1ccc(NC(=O)C2(C)Cc3c(-c4ccccc4)ccnc3O2)cn1 (stereo not given),–,6.5µM,5.8µM,?,?,–
Cc1cc(/C=C2\C(=N)N3N=C(CC(=O)N4CCOCC4)SC3=NC2=O)c(C)n1Cc1ccccc1,–,–,–,–,–,–
SMILES,IL-1B inflam inh,DT40 TDP1 no CPT,DT40 TDP1 CPT,HT1080NT lethal,HT1080 IDH1KD tx,12-LOX inh
CCOC(=O)C1(Cc2cccc(OC)c2)CCN(CC2CC=CCC2)CC1 (stereo not given),–,23.1µM,?,–,–,–
NC1CC(c2cc(N3CCN(c4cnccn4)CC3)nc(C3CC3)n2)C1 (stereo not given),·,·,·,·,·,–
C[C@H](CO)N1C[C@H](C)[C@@H](CN(C)S(=O)(=O)c2ccccc2)Oc2ccc(NC(=O)Nc3ccc(C(F)(F)F)cc3)cc2C1=O,–,?,20.6µM,?,?,?
CCCn1c(O)c(N=N)c2ccccc21,–,–,–,–,–,–
CCCn1c(NC(=O)C2CCN(C(=O)c3ccc(F)cc3)CC2)nc2ccccc21,–,?,18.4µM,–,–,–
C[C@@H]1CN([C@@H](C)CO)C(=O)c2cccc(NC(=O)C3CCCCC3)c2O[C@@H]1CN(C)Cc1ccc(Cl)c(Cl)c1,-90.4,20.6µM,10.3µM,?,?,–
CCC(CC)C(=O)N(C)c1c(C)nc2c(OCc3cccc(OC)c3)cccn12,–,21µM,?,–,–,–
COc1ccc(Nc2nc3c(S(=O)(=O)c4ccccc4)nnn3c3ccc(Cl)cc23)c(OC)c1,·,–,–,·,·,–
O=c1[nH]c(Nc2ccc(F)cc2)cc2ccccc12,–,?,–,–[9.24 µM],–,?
Nc1nonc1C(=O)NCCNCc1ccccc1OCc1ccc(F)cc1,–,16µM,23µM,?,?,–
COc1ccccc1NC(=O)/C=C/c1ccc2c(c1)OCO2,–,?,16.4µM,?,–,–
C[C@@H](C(=O)NCCc1c[nH]c2ccccc12)[C@H]1C[C@]1(C)[C@H](NC(=O)OCc1ccccc1)c1ccccc1,–,16µM,6.5µM,–,–,?
CC(CC(=O)Nc1ccc2c(c1)c(=O)n(C)n2Cc1ccc(F)cc1)c1ccccc1 (stereo not given),–,20.6µM,20.6µM,?,?,–
COc1ccc(CCNC(=O)Cc2c(C)c3c(cc(C)c4c(C)c(C)oc43)oc2=O)cc1OC,·,–,–,·,·,–
COC(=O)c1ccc(-n2c(C)cc(C(=O)CSc3cccc[n+]3[O-])c2C)cc1,–,?,–,–,–,–
O=C(Nc1ccc(Cl)cc1)N1CCC(CN2CCCC2)CC1,·,–,–,·,·,–
c1coc(C2Nc3ccccc3C3OCCC23)c1 (stereo not given),–,–,–,–,–,–
CCOc1cccc(C(=O)NC(=S)Nc2ccc3c(c2)OCCO3)c1,-53.6,?,–,–,–,15.8µM
CC(C)c1ccccc1NC(=O)CSc1nc2ncccc2[nH]1,·,·,·,·,·,–
COc1cccc(-c2nnc(SCC(=O)N(C)c3ccccc3)o2)c1,·,10µM,?,·,·,–
COc1ccc(OC)c(/C=N\NC(=O)CC(=O)NCCc2ccccc2)c1,–,–,–,–,–,–
CC12CCC(C(=O)N3CCC(Cc4ccccc4)CC3)(C(=O)C1=O)C2(C)C (stereo not given),-102,?,–,–,–,–
CC(C)Oc1ccc(C(=O)N2CCC3(CC2)C(=O)N(C)c2ccccc23)cc1,·,·,·,·,·,–
COc1ccc(CN2CC(Oc3ccc(F)c(C)c3)C2)cc1,·,·,·,·,·,–
COc1ccccc1C1=NN(C(=O)C(C)C)C(c2ccc3nccnc3c2)C1 (stereo not given),·,·,·,·,·,–
O=C(O)CSc1ccc2nnc(-c3cccnc3)n2n1,–,–,?,–,–,–
CCOC(=O)c1oc2ccc(S(=O)(=O)n3nc(-c4cc(OC)c(OC)c(OC)c4)cc3N)cc2c1C,–,?,–,–,–,–
Cc1ccc(S(=O)(=O)c2nc(Nc3ccccc3C#N)sc2Cl)cc1,–,2.6µM,?,–,–,–
O=Cc1cc(Cl)ccc1OCCN1CCC(Cc2ccccc2)CC1,-92.9,16.4µM,?,20.6µM,?,2.24µM

# Bioassay records as filed in PubChem BioAssay.
